Screening results (PubChem BioAssay)
CtBP-E1A blk – blocks the CtBP interaction with E1A. AID 651724. activity change, % (test concentration not listed). AlphaScreen GST-E1A/His-CtBP binding, 1536-well; hits give low values. hit rate 0.49% among 340,000; in the data active = activity change below about -65%; inconclusive = mostly about -30% to -63%; also: % is scaled to controls: 0 for no effect and ±100 for the full control effect
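Steps: dispense buffer (Tris pH 8.0, NaCl 300 mM, TCEP 1 mM, BSA, Tween 20); add 5X protein mix (GST-E1A, His-CtBP, 125 nM each); pin 23 nL compound; 2 h at 37 °C, dark; add 5X beads (50 ug/mL); 1 h; read.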
JMJD2A Tudor – JMJD2A Tudor domain (human) inhibition; Potency, µM (highest dose often 114 µM), without a hit: at the top dose activity change, negative = inhibition, most hits filed as inhibitors; O75164; AlphaScreen JMJD2A-Tudor / H3K4me3 peptide binding; hit rate 4.4% among 390,000; also: potency is read from the fitted curve at half-maximal effect; % is scaled to controls: 0 for no effect and ±100 for the full control effect; nearly all actives have a fitted effect of over 50% in size
BAZ2B block – inhibitors of human BAZ2B bromodomain; Q9UIF8; AlphaScreen BAZ2B-H3K14Ac peptide displacement; Potency, µM (top dose mostly 114 µM), without a hit: top-dose activity change, negative = inhibition, actives largely listed as inhibitors; hit rate 4.4% among 360,000; AID 504333; also: potency is read from the fitted curve at half-maximal effect; % is scaled to controls: 0 for no effect and ±100 for the full control effect; nearly all actives have a fitted effect of over 60% in size
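AlphaScreen displacement: compounds (up to 110uM) incubated 30 min at room temperature with a preformed 50 nM BAZ2B/50 nM biotinylated H3K14Ac peptide complex in PBS pH 7.4 with Tween-20. Donor and acceptor beads at 10 ug/mL final added, 20 min light-protected before reading.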
Six1-Eya2 blk – blocks human Six1 binding to Eya2; Q15475+O00167; AlphaScreen GST-Six1/His-Eya2 binding, biochemical; hits give low values; activity change, % (concentration not given with the values); hit rate 0.56% among 360,000; in the data active = activity change below about -65%; inconclusive = mostly about -30% to -63%; also: % is scaled to controls: 0 for no effect and ±100 for the full control effect
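Compounds are tested against tagged Six1 and Eya2 proteins bridged by glutathione donor and nickel acceptor beads; after a one-hour incubation at 37 °C without light, AlphaScreen emission is recorded.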
HP1b binding inh – HP1-beta chromodomain-methylated histone interaction inhibition | AlphaScreen HP1-beta / biotin-H3K9me3 peptide binding | Potency, µM (highest dose often 114 µM), without a hit: at the top dose activity change, negative = inhibition, actives largely listed as inhibitors | hit rate 0.56% among 390,000; also: potency is read from the fitted curve at half-maximal effect; nearly all actives have a fitted effect of over 70% in size
Target sequence (P83916 whole entry, looked up): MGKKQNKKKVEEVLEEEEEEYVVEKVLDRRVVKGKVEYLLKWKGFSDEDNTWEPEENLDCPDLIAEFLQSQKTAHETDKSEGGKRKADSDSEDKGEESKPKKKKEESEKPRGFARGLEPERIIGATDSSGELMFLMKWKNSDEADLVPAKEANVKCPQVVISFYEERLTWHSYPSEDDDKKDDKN
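Compound inhibition of the preformed complex between 50 nM HP1-beta and 50 nM biotinylated H3K9me3 peptide was read by AlphaScreen. Buffer was PBS pH 7.4 with 0.01% Tween-20. Incubations ran 30 min at room temperature, with 10 ug/mL donor/acceptor beads.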
G9a block – G9a (human) methyltransferase inhibition; AID 504332; Q96KQ7; hit rate 8.8% among 350,000; G9a H3K9 monomethylation, AlphaScreen, 2 h; Potency, µM (top dose mostly 102 µM), for the others: top-dose activity, negative = inhibition, usual class: inhibitors; also: potency is read from the fitted curve at half-maximal effect; % is scaled to controls: 0 for no effect and ±100 for the full control effect; nearly all actives have a fitted effect of over 75% in size
Target sequence (Q96KQ7 913-1193 limits assumed): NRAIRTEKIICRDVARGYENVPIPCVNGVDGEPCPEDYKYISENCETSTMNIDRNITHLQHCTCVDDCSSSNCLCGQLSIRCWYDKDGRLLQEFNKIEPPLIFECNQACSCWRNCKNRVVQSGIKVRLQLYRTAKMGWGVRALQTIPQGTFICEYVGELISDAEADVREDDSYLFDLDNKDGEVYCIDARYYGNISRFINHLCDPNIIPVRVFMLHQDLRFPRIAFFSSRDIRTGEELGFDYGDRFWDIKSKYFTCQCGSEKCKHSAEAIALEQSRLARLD
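G9a (20 nM) preincubated 15 min RT with compounds, then 500 nM biotinylated H3K9 peptide and 20 uM SAM added; 2 h RT reaction. Monomethyl-H3K9 product detected by AlphaScreen with anti-H3K9me1 antibody, streptavidin donor and anti-rabbit IgG acceptor beads.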
Starred values were filed as active, the others as inactive; [ ] = dose if it differs, or a comment. Sampled rows, rich in hits. Any-hit rate of the full collection: about 10%. Unless noted, calls follow the shape of the dose curve; as a rule, active = well fitted inhibition curve with a large enough effect; inconclusive = small, poorly fitted or top-dose-only effect; inactive = no such curve, though single readings can be large or run the other way.

What do the screens show for `CC1=NN(c2ccccc2)C(=O)C1/C=C1/NC(=S)NC1=O` (configuration not stated)?
CtBP-E1A blk: -4.9; JMJD2A Tudor: -20.1%; BAZ2B block: -29.6%; Six1-Eya2 blk: -9.9; HP1b binding inh: 20.8%; G9a block: inconclusive

Results for CCOC(=O)/C=C1\CN(CCC(C)C)S(=O)(=O)c2ccccc21 ?
CtBP-E1A blk: 2.1; JMJD2A Tudor: -4.9%; BAZ2B block: 12.5%; Six1-Eya2 blk: 7.0; HP1b binding inh: 30.5%; G9a block: 35.5µM*

How did Cc1ccc2c(cnn2C(=O)CCC(=O)NCc2cccc(Cl)c2)c1 do in these assays?
CtBP-E1A blk: 4.6; JMJD2A Tudor: -14.8%; BAZ2B block: 11.1%; Six1-Eya2 blk: 0.0; HP1b binding inh: 29.2%; G9a block: 44.7µM*

What do the screens show for `CCOC(=O)C1CCCCN1Cc1cccc(OCc2ccccc2)c1` (configuration not stated)?
CtBP-E1A blk: 33.4; JMJD2A Tudor: 10µM*; BAZ2B block: inconclusive; Six1-Eya2 blk: 18.0; HP1b binding inh: inconclusive

What do the screens show for `Cc1ccc(CN(C(=O)c2ccco2)C(C(=O)NC2CCCC2)c2ccc(N3CCOCC3)cc2)cc1` (configuration not stated)?
CtBP-E1A blk: -9.4; JMJD2A Tudor: -14.3%; BAZ2B block: -17.3%; Six1-Eya2 blk: -3.5; HP1b binding inh: 19.1%; G9a block: 28.2µM*

What do the screens show for `O=C(Cn1cc(SCc2c(F)cccc2Cl)c2ccccc21)N1CCCC1`?
JMJD2A Tudor: -7.0%; BAZ2B block: inconclusive; HP1b binding inh: 24.4%; G9a block: -3.6%[59 µM]

Results for CCN(CC)c1ccc(NC(=O)Nc2ccccc2C(F)(F)F)cc1 ?
CtBP-E1A blk: -0.1; JMJD2A Tudor: -24.1%; BAZ2B block: -36.2%; Six1-Eya2 blk: -0.5; HP1b binding inh: 6.0%

What do the screens show for `CCOC(=O)C1=C(COC(=O)CCOc2ccccc2)NC(=O)NC1C` (configuration not stated)?
CtBP-E1A blk: -11.9; JMJD2A Tudor: 100µM*; BAZ2B block: 32.4%; Six1-Eya2 blk: inconclusive; HP1b binding inh: -13.0%; G9a block: 27.4%[12.7 µM]

Results for COc1ccccc1-c1nnc(C2CCN(C(=O)c3ccc(C)cc3)CC2)o1 ?
JMJD2A Tudor: -2.3%; BAZ2B block: -9.5%; HP1b binding inh: 47.1%; G9a block: 7.2%[59 µM]

How did NS(=O)(=O)c1ccc(CNC(=O)c2ccccc2SCC(=O)N2CCCC2)cc1 do in these assays?
CtBP-E1A blk: -23.9; JMJD2A Tudor: -4.1%; BAZ2B block: 14.9%; Six1-Eya2 blk: 11.4; HP1b binding inh: 25.7%; G9a block: 35.5µM*

What do the screens show for `Cc1ccccc1CN(C)CC(=O)Nc1cccc(S(=O)(=O)N(C)c2ccccc2)c1`?
CtBP-E1A blk: 9.9; JMJD2A Tudor: 79.4µM*; BAZ2B block: -4.2%; Six1-Eya2 blk: 19.8; HP1b binding inh: 5.4%; G9a block: 1.3%

How did C=CCOc1ccccc1CN1CCCN(C)CC1 do in these assays?
JMJD2A Tudor: 10µM*; BAZ2B block: 70.8µM*; Six1-Eya2 blk: 7.9; HP1b binding inh: inconclusive; G9a block: 8.91µM*

What do the screens show for `CCOc1ccc2nc(NC(=O)C(CCSC)NS(=O)(=O)c3cccs3)sc2c1` (configuration not stated)?
CtBP-E1A blk: 2.0; JMJD2A Tudor: 56.2µM*; BAZ2B block: inconclusive; Six1-Eya2 blk: -10.9; HP1b binding inh: 44.9%; G9a block: inconclusive

How did CN(C)CCCOc1ccc(C(C)(C)c2ccccc2)cc1 do in these assays?
CtBP-E1A blk: -4.5; JMJD2A Tudor: 1.58µM*; BAZ2B block: 50.1µM*; Six1-Eya2 blk: -2.5; HP1b binding inh: inconclusive; G9a block: inconclusive

Results for CC(=O)Nc1ccc(S(=O)(=O)N2CCC(N3CCN(Cc4ccc(C)cc4)C(=O)C3=O)CC2)cc1 ?
JMJD2A Tudor: -29.2%; BAZ2B block: inconclusive; HP1b binding inh: 33.9%; G9a block: -26.3%[59 µM]

What do the screens show for `CCOc1ccc(C2CC(c3ccccc3C)n3nc(N)nc3N2)cc1` (configuration not stated)?
CtBP-E1A blk: -1.4; JMJD2A Tudor: 20µM*; BAZ2B block: -12.4%; Six1-Eya2 blk: -1.7; HP1b binding inh: -9.0%; G9a block: inconclusive

How did CC1CN(S(=O)(=O)c2ccc(C(=O)N(CCCN(C)C)c3nc4cc5c(cc4s3)OCCO5)cc2)CC(C)O1 (configuration not stated) do in these assays?
CtBP-E1A blk: -0.2; JMJD2A Tudor: -35.9%; BAZ2B block: -5.4%; Six1-Eya2 blk: -8.0; HP1b binding inh: 4.1%; G9a block: 50.1µM*

How did O=C1c2oc3ccccc3c(=O)c2C(c2ccccc2F)N1Cc1ccc2c(c1)OCO2 (configuration not stated) do in these assays?
JMJD2A Tudor: -15.5%; BAZ2B block: 1.3%; HP1b binding inh: 7.9%; G9a block: -31.2%[59 µM]

What do the screens show for `CCc1cc2c(cc3c(=O)n(CC(=O)NC4CCCCC4)nc(CC)n32)s1`?
JMJD2A Tudor: -9.8%; BAZ2B block: -2.1%; HP1b binding inh: 1.1%; G9a block: inconclusive

What do the screens show for `O=c1[nH]c(=O)c2nnc(N/N=C\c3ccc(O)cc3)nc2[nH]1`?
CtBP-E1A blk: -65.2*; JMJD2A Tudor: inconclusive; BAZ2B block: inconclusive; Six1-Eya2 blk: -75.4*; HP1b binding inh: 40.3%; G9a block: 11.2µM*

What do the screens show for `Cc1cc(C)c(S(=O)(=O)NCCc2cc3cc(C)c(C)cc3[nH]c2=O)c(C)c1`?
JMJD2A Tudor: -18.2%; BAZ2B block: -19.2%; HP1b binding inh: 5.9%; G9a block: 6.7%[59 µM]

Results for CN(CC(=O)Nc1cccc(F)c1)CC(=O)Nc1ccccc1[N+](=O)[O-] ?
CtBP-E1A blk: 0.2; JMJD2A Tudor: -17.5%; BAZ2B block: inconclusive; Six1-Eya2 blk: 17.3; HP1b binding inh: 25.8%; G9a block: -44.7%[59 µM]

What do the screens show for `CS(=O)(=O)Nc1cccc(C2=NN(S(=O)(=O)c3ccc(F)cc3)C(c3cccs3)C2)c1` (configuration not stated)?
CtBP-E1A blk: -1.0; JMJD2A Tudor: 79.4µM*; BAZ2B block: -4.7%; Six1-Eya2 blk: 0.0; HP1b binding inh: -5.3%; G9a block: -18.4%[59 µM]

What do the screens show for `CC(=O)Oc1cccc(N2C(=O)C3C(C2=O)C2C=CC3C23CC3)c1` (configuration not stated)?
CtBP-E1A blk: 3.3; JMJD2A Tudor: -11.4%; BAZ2B block: 1.1%; Six1-Eya2 blk: -2.3; HP1b binding inh: 26.1%; G9a block: 44.7µM*
